Results as given in PubChem BioAssay (NCI).
About 83,000 compounds went through this panel and 20% of them were active in at least one assay; those are over-represented in the sample as a whole.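 Cell lines were cultured in 96-well plates, exposed to a single compound concentration, and assessed for percent growth 48 hours later.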 Activity calls are given as the source filed them. The calls were made as follows: active = growth percent below 10; inactive = the rest.

Assays:
Assay in all cases: NCI-60 one-dose screen, 48 h (100 = growth as untreated, 0 = no growth, -100 = all killed)
NCI-H226 lung = conditions: 10 µM
HOP-62 NSCLC = conditions: 10 µM unless noted
NCI-H460 lung = conditions: 10 µM unless noted
HOP-92 NSCLC = conditions: 10 µM unless noted
NCI-H522 lung = conditions: 10 µM
A549/ATCC NSCLC = conditions: 10 µM unless noted
786-0 renal = conditions: 10 µM unless noted
COLO 205 colon = conditions: 10 µM unless noted
DU-145 prostate = conditions: 10 µM unless noted
K-562 leukemia = conditions: 10 µM unless noted
MALME-3M melanoma = conditions: 10 µM unless noted
MDA-MB-231 breast = conditions: 10 µM unless noted
RXF 393 renal = conditions: 10 µM unless noted
SF-268 CNS = conditions: 10 µM unless noted
SF-295 CNS = conditions: 10 µM unless noted
SF-539 CNS = conditions: 10 µM unless noted
UACC-257 melanoma = conditions: 10 µM unless noted
M14 melanoma = conditions: 10 µM unless noted
NCI-H322M lung = conditions: 10 µM unless noted

Measured: growth

Nc1nc(N)c(N=Nc2c(Br)cc(S(N)(=O)=O)cc2Br)c(N)n1
inactive: NCI-H226 lung 91.9% | HOP-62 NSCLC 103% | NCI-H460 lung 105% | HOP-92 NSCLC 85% | NCI-H522 lung 97.9% | A549/ATCC NSCLC 97.4% | 786-0 renal 106% | COLO 205 colon 104% | DU-145 prostate 109% | K-562 leukemia 51.1% | MALME-3M melanoma 111% | MDA-MB-231 breast 105% | RXF 393 renal 107% | SF-268 CNS 100% | SF-295 CNS 94.9% | SF-539 CNS 112% | UACC-257 melanoma 98.7% | M14 melanoma 87.8%

COc1ccc(/C=C2\CN(Cc3cn(CCCNc4ccnc5cc(Cl)ccc45)nn3)C/C(=C\c3ccc(OC)cc3)C2=O)cc1
inactive: NCI-H226 lung 96.7% | NCI-H322M lung 80.1% | NCI-H460 lung 86.3% | HOP-92 NSCLC 53.8% | NCI-H522 lung 87.9% | A549/ATCC NSCLC 65.7% | 786-0 renal 76.3% | COLO 205 colon 81.6% | DU-145 prostate 40.2% | K-562 leukemia 63.2% | MALME-3M melanoma 98.4% | MDA-MB-231 breast 52.6% | RXF 393 renal 27.7% | SF-268 CNS 45.5% | SF-295 CNS 72.6% | SF-539 CNS 78.1% | UACC-257 melanoma 56% | M14 melanoma 70.8%

CN1CCn2c(c(Sc3ccc(C(=O)NO)cc3)c3ccccc32)C1=O
active: NCI-H226 lung -8.32% | NCI-H522 lung -97.3% | COLO 205 colon 1.64% | MDA-MB-231 breast -15.2% | RXF 393 renal -14.4% | SF-268 CNS -34.9% | SF-295 CNS -1.68% | SF-539 CNS -90.8% | UACC-257 melanoma -9.93% | M14 melanoma -37.7%
inactive: NCI-H322M lung 53% | NCI-H460 lung 20.4% | A549/ATCC NSCLC 62% | 786-0 renal 39.8% | DU-145 prostate 36.3% | MALME-3M melanoma 63.6%

Brc1ccc(SCN(CSc2ccc(Br)cc2)Cc2ccccc2)cc1
inactive: NCI-H226 lung 76.6% | HOP-62 NSCLC 120% | NCI-H460 lung 63.1% | HOP-92 NSCLC 59.7% | NCI-H522 lung 73% | A549/ATCC NSCLC 45.8% | 786-0 renal 60.8% | COLO 205 colon 108% | DU-145 prostate 96.8% | K-562 leukemia 81.5% | MALME-3M melanoma 104% | MDA-MB-231 breast 39.8% | RXF 393 renal 89.9% | SF-268 CNS 45.4% | SF-295 CNS 52.3% | SF-539 CNS 49.8% | UACC-257 melanoma 93.1% | M14 melanoma 73.7%

Cc1ccc(S(=O)(=O)N(c2ccc(Cl)cc2)c2ccc(Br)cc2C(=O)O)cc1
inactive: NCI-H226 lung 97.7% | NCI-H322M lung 114% | HOP-62 NSCLC 105% | NCI-H460 lung 107% | NCI-H522 lung 102% | A549/ATCC NSCLC 105% | 786-0 renal 114% | COLO 205 colon 116% | DU-145 prostate 117% | K-562 leukemia 107% | MDA-MB-231 breast 119% | RXF 393 renal 100% | SF-268 CNS 111% | SF-295 CNS 112% | SF-539 CNS 102% | UACC-257 melanoma 101% | M14 melanoma 117%

CC1(C)N=C(N)N=C(N)N1c1cccc(/C=C/C=C/c2cccc([N+](=O)[O-])c2)c1
inactive: NCI-H226 lung 76.9% | HOP-62 NSCLC 104% | NCI-H460 lung 21.3% | HOP-92 NSCLC 70.7% | NCI-H522 lung 27.6% | A549/ATCC NSCLC 28.2% | 786-0 renal 91.9% | COLO 205 colon 29.7% | DU-145 prostate 73% | K-562 leukemia 20.6% | MALME-3M melanoma 66.3% | MDA-MB-231 breast 81.3% | RXF 393 renal 90.4% | SF-268 CNS 42.5% | SF-295 CNS 83.8% | SF-539 CNS 15.9% | UACC-257 melanoma 41.4% | M14 melanoma 74.5%

COC(=O)CCC(=O)c1ccccc1
inactive: NCI-H226 lung 115% | NCI-H322M lung 119% | HOP-62 NSCLC 116% | NCI-H460 lung 106% | NCI-H522 lung 106% | A549/ATCC NSCLC 95.4% | 786-0 renal 94.7% | COLO 205 colon 115% | DU-145 prostate 106% | K-562 leukemia 96.9% | MALME-3M melanoma 158% | MDA-MB-231 breast 111% | RXF 393 renal 139% | SF-268 CNS 107% | SF-295 CNS 91.8% | SF-539 CNS 99.9% | UACC-257 melanoma 106% | M14 melanoma 103%

COC(=O)c1ccc(C(=O)Nc2ccccc2N)cc1
inactive: NCI-H226 lung 73.9% | NCI-H322M lung 66.5% | HOP-62 NSCLC 95% | NCI-H460 lung 63.3% | NCI-H522 lung 75.1% | A549/ATCC NSCLC 94.7% | 786-0 renal 80.8% | COLO 205 colon 106% | DU-145 prostate 80.2% | K-562 leukemia 73.3% | MDA-MB-231 breast 67.3% | RXF 393 renal 86.8% | SF-268 CNS 65.4% | SF-539 CNS 64.9% | UACC-257 melanoma 75.7% | M14 melanoma 83.3%

COc1nc2c(cc1S(=O)(=O)c1ccccc1)CCc1c-2cnn1-c1ccccc1
inactive: NCI-H226 lung 87.2% | HOP-62 NSCLC 81.3% | NCI-H460 lung 77.5% | HOP-92 NSCLC 22.1% | NCI-H522 lung 47.9% | A549/ATCC NSCLC 57.7% | 786-0 renal 76.5% | COLO 205 colon 96.3% | DU-145 prostate 95.4% | K-562 leukemia 54.1% | MALME-3M melanoma 69.2% | MDA-MB-231 breast 89.2% | RXF 393 renal 94.4% | SF-268 CNS 86.8% | SF-295 CNS 84.9% | SF-539 CNS 79% | UACC-257 melanoma 78.2% | M14 melanoma 80.7%

Cc1nc2cc(Nc3nc(N4CCCCC4)nc(N4CCOCC4)n3)ccc2n1Cc1ccccc1
inactive: NCI-H226 lung 28.4% | HOP-62 NSCLC 44.5% | NCI-H522 lung 37.9% | 786-0 renal 10.9% | COLO 205 colon 41% | K-562 leukemia 84.3% | SF-268 CNS 69% | SF-295 CNS 78.9% | SF-539 CNS 81.6% | UACC-257 melanoma 60.4% | M14 melanoma 48.4%
active: NCI-H460 lung 4.87% | HOP-92 NSCLC -28.2% | A549/ATCC NSCLC -0.889% | DU-145 prostate 5.36% | MALME-3M melanoma -3.76% | MDA-MB-231 breast 9.6% | RXF 393 renal -5.84%

CSC1=CC(=O)c2ccccc2C1=O
inactive: NCI-H226 lung 89.2% | NCI-H322M lung 107% | NCI-H460 lung 95.6% | NCI-H522 lung 18.5% | A549/ATCC NSCLC 99.1% | 786-0 renal 106% | COLO 205 colon 101% | DU-145 prostate 95.5% | RXF 393 renal 98.3% | SF-268 CNS 69% | SF-295 CNS 93.7% | SF-539 CNS 97.1% | UACC-257 melanoma 42% | M14 melanoma 94.7%
active: HOP-92 NSCLC -29% | MALME-3M melanoma -0.209% | MDA-MB-231 breast -14.5%

CCSc1nnc2c3cc(Br)ccc3n(C)c2n1
inactive: NCI-H226 lung 93.6% | NCI-H322M lung 101% | HOP-62 NSCLC 82.7% | NCI-H460 lung 102% | NCI-H522 lung 99.5% | A549/ATCC NSCLC 102% | 786-0 renal 102% | COLO 205 colon 102% | DU-145 prostate 119% | K-562 leukemia 118% | MDA-MB-231 breast 93.3% | RXF 393 renal 116% | SF-268 CNS 107% | SF-295 CNS 93.7% | SF-539 CNS 106% | UACC-257 melanoma 105% | M14 melanoma 98.4%

Cc1nc2cc(Nc3nc(Nc4ccc(F)cc4)nc(N4CCCC4)n3)ccc2n1Cc1ccccc1
inactive: NCI-H322M lung 21.4%
active: NCI-H226 lung -17.1% | NCI-H460 lung -30.4% | HOP-92 NSCLC -12.3% | NCI-H522 lung -4.13% | A549/ATCC NSCLC -0.672% | 786-0 renal -21.7% | COLO 205 colon -72.6% | DU-145 prostate -41.5% | K-562 leukemia 0.0326% | MALME-3M melanoma -61.6% | MDA-MB-231 breast -59.7% | RXF 393 renal -83.5% | SF-268 CNS -26.3% | SF-295 CNS -26.8% | SF-539 CNS -25% | UACC-257 melanoma -22.7% | M14 melanoma -48.1%

OB(O)c1ccccc1
inactive: NCI-H226 lung 105% | NCI-H322M lung 111% | NCI-H460 lung 110% | HOP-92 NSCLC 112% | NCI-H522 lung 103% | A549/ATCC NSCLC 98.5% | 786-0 renal 103% | COLO 205 colon 116% | DU-145 prostate 111% | MALME-3M melanoma 102% | MDA-MB-231 breast 114% | RXF 393 renal 123% | SF-268 CNS 106% | SF-295 CNS 97.7% | SF-539 CNS 106% | UACC-257 melanoma 99.4% | M14 melanoma 108%

O=C(Nc1ccccc1O)c1ccc(NS(=O)(=O)c2cccc3cccnc23)cc1
inactive: NCI-H226 lung 50.3% | NCI-H322M lung 48.3% | HOP-62 NSCLC 38.3% | NCI-H460 lung 40.2% | NCI-H522 lung 37.7% | A549/ATCC NSCLC 51.1% | 786-0 renal 71.9% | COLO 205 colon 47.8% | DU-145 prostate 49.1% | K-562 leukemia 23.8% | MDA-MB-231 breast 64% | RXF 393 renal 69.8% | SF-268 CNS 44% | SF-295 CNS 62.9% | SF-539 CNS 41.4% | UACC-257 melanoma 26.8% | M14 melanoma 41.1%

Brc1ccc(Br)nn1
active: NCI-H226 lung -26.8% | NCI-H322M lung -97.4% | NCI-H460 lung -21.9% | HOP-92 NSCLC -64.7% | NCI-H522 lung -33.2% | A549/ATCC NSCLC 5.91% | 786-0 renal -81% | COLO 205 colon -92.5% | DU-145 prostate -91% | MALME-3M melanoma -91% | MDA-MB-231 breast -65.6% | RXF 393 renal -89.8% | SF-268 CNS -74.4% | SF-295 CNS -10.9% | SF-539 CNS -53.1% | UACC-257 melanoma -68.4% | M14 melanoma -76.4%

O=C(Nc1ccc(Cl)c(Cl)c1)OCn1ncc2ccc([N+](=O)[O-])cc21
inactive: NCI-H226 lung 81.3% | HOP-62 NSCLC 71.6% | NCI-H460 lung 99.8% | HOP-92 NSCLC 62.6% | NCI-H522 lung 49.4% | A549/ATCC NSCLC 82.8% | 786-0 renal 83.3% | COLO 205 colon 93.2% | DU-145 prostate 108% | K-562 leukemia 88% | MALME-3M melanoma 78.5% | MDA-MB-231 breast 75.7% | RXF 393 renal 83.2% | SF-268 CNS 82.3% | SF-295 CNS 88.4% | SF-539 CNS 78.1% | UACC-257 melanoma 90.2% | M14 melanoma 94.7%
